Data reported in PubChem BioAssay.

Experiment: viability profiling in RPMI8226 myeloma cells – cell-based, resazurin fluorescence, basal, 24 h, PK04 Diversity Set, profiling panel (AID 1180);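 note: RPMI8826 multiple myeloma cell line at 5000 cells per well; test concentration not given here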
Conditions: higher = more signal

**Q.** For `CC(CCN1CCCCc2nc(C)c(C)cc21)=NOC[C@@H](C)[C@H](OCc1ccccc1)C(C)C`, which z-score is on record?
**A.** 0.0342

**Q.** For `COC(=O)CC=C[C@@H](C)[C@@H](C=NO[C@@H]1O[C@H](COC(C)=O)[C@@H](OC(C)=O)[C@H](OC(C)=O)[C@H]1OC(C)=O)OC`, which z-score is on record?
**A.** 0.672

**Q.** With `CO[C@@H]1COC(=O)[C@H](CCSC)NC(=O)CC=C[C@@H](C)COC(=O)CCC[C@H]1C` as the compound, how does the z-score read?
**A.** 0.53

**Q.** Which z-score does the source give for `CCCNC(=O)OC[C@H]1O[C@H](CCON=C(C)CCC(=O)OC[C@H]2O[C@H](c3ccccc3)C=C[C@@H]2Oc2ccc(OC)cc2)C=C[C@@H]1Oc1ccc(OC)cc1` here?
**A.** 1.31

**Q.** With `CCN1C(=O)[C@@H]2[C@H]3C(=CC[C@@H]2C1=O)C1(OCCCO1)[C@H]1O[C@H]1[C@H]3O` as the compound, how does the z-score read?
**A.** -5.89

**Q.** For `O=C1[C@H]2[C@H]3[C@H](O)[C@H](O)CC(=NOC[C@@H](O)COCc4ccco4)[C@H]3CC[C@H]2C(=O)N1Cc1ccccc1`, which z-score is on record?
**A.** 1.1

**Q.** With `CO[C@H]1COC(=O)[C@@H](C)COC(=O)[C@H](C)NC(=O)CC=C[C@H]1C` as the compound, how does the z-score read?
**A.** 0.351

**Q.** With `C[C@H]1COC(=O)[C@@H]2CCCN2C(=O)[C@@H](C)COC(=O)[C@H](Cc2ccccc2)NC1=O` as the compound, how does the z-score read?
**A.** 0.586

**Q.** With `COC(=O)CC=C[C@@H](C)[C@H](OCc1cccc(-c2ccccc2)c1)C1CCCCC1` as the compound, how does the z-score read?
**A.** 0.403

**Q.** For `C=CC[C@@H]1C=C[C@H](ON=C(C)CCC(=O)OC[C@H]2O[C@H](C#Cc3ccccc3)C=C[C@@H]2Oc2ccc(C)cc2)[C@@H](CO)O1`, which z-score is on record?
**A.** -0.177

**Q.** Which z-score does the source give for `CON=C[C@@H](NS(=O)(=O)c1ccc(C)cc1)[C@H](C)C=CCC(=O)OC` here?
**A.** -0.484

**Q.** For `CO[C@@H]1COC(=O)CC=C[C@H](C)[C@H](OC)COC(=O)[C@H](C)NC(=O)CC=C[C@H]1C`, which z-score is on record?
**A.** 0.453

**Q.** For `CC(CCC(=O)OC[C@H]1O[C@H](C#Cc2ccccc2)C=C[C@@H]1Oc1ccc(C)cc1)=NO[C@H](C)c1cn([C@H](CO)Cc2ccccc2)nn1`, which z-score is on record?
**A.** 0.274

**Q.** For `CCOC(=O)[C@H](Cc1ccccc1)NC(=O)CCC1CC(OC(=O)NCc2cccc3ccccc23)CC2(CCCC(COC(=O)NCC(c3ccccc3)c3ccccc3)O2)O1` (stereo partly specified), which z-score is on record?
**A.** 1.27

**Q.** For `CC(C)=CCCC(C)=CCON=C1C[C@@H](O)[C@@H](O)[C@@H]2[C@@H]3C(=O)N(C[C@@H]4CCCO4)C(=O)[C@@H]3CC[C@H]12`, which z-score is on record?
**A.** -0.251

**Q.** Which z-score does the source give for `COC(=O)[C@H]1O[C@@H](c2c(OC)c(OC)c(C)c(OC)c2OC)[C@H](C)[C@@H](O)[C@H]1C` here?
**A.** -0.456

**Q.** With `COc1ccc(O[C@H]2C=C[C@@H](c3ccccc3)O[C@@H]2COC(=O)CCC(C)=NOC[C@@H](O)[C@H]2O[C@@H]3OC(C)(C)O[C@@H]3[C@H]2O)cc1` as the compound, how does the z-score read?
**A.** 1.04

**Q.** For `CCOC(=O)[C@H](CC(C)C)NC(=O)CCC1CC(OC(=O)NCCc2ccc(F)cc2)CC2(CCCC(COC(=O)NCC3CCCCC3)O2)O1` (stereo partly specified), which z-score is on record?
**A.** 0.738

**Q.** Which z-score does the source give for `CC(C)=CCCC(C)=CCON=C1C[C@@H](O)[C@@H](O)[C@@H]2[C@@H]3C(=O)N(C4CCCCC4)C(=O)[C@@H]3CC[C@@H]12` here?
**A.** -0.51

**Q.** For `COC(=O)CC=C[C@@H](C)[C@@H](C=NOC[C@H]1O[C@H](c2ccccc2)C=C[C@@H]1Oc1ccc(OC)cc1)NS(=O)(=O)c1ccc(C)cc1`, which z-score is on record?
**A.** -0.189

**Q.** Which z-score does the source give for `CCc1cc2c(nc1CC)CCN(CCC(C)=NO[C@H](C)c1cn([C@@H]3COC[C@H]3O)nn1)C2` here?
**A.** -0.828

**Q.** With `CCOC(=O)NN=C1C[C@@H](O)[C@@H](O)[C@@H]2[C@@H]3C(=O)N(Cc4ccc5c(c4)OCO5)C(=O)[C@@H]3CC[C@H]12` as the compound, how does the z-score read?
**A.** 0.3

**Q.** With `CO[C@H]1COC(=O)CC=C[C@H](C)[C@@H](OC)COC(=O)[C@@H](C)NC(=O)CC=C[C@@H]1C` as the compound, how does the z-score read?
**A.** 0.808

**Q.** For `CO[C@@H]1COC(=O)CC=C[C@@H](C)[C@@H]2C=C[C@H](O)[C@@H](COC(=O)CC=C[C@H]1C)O2`, which z-score is on record?
**A.** 0.366

**Q.** With `CCOC(=O)[C@H](CC(C)C)NC(=O)CCC1CC(OC(=O)NCCc2ccc(F)cc2)CC2(CCCC(COC(=O)NCCc3ccccc3OC)O2)O1` (stereo partly specified) as the compound, how does the z-score read?
**A.** 0.441

**Q.** With `CCCNC(=O)OC[C@H]1O[C@H](CCON=C(C)CCN2CCCc3nc(C)c(C)cc32)C=C[C@@H]1Oc1ccc(OC)cc1` as the compound, how does the z-score read?
**A.** 1.46

**Q.** With `CCC(=O)[C@@]1(O)C(=O)N2C(=C3C(=O)OCC[C@@H]31)N(Cc1ccccc1)C(C)=C(C(=O)OC)[C@H]2c1ccccc1` as the compound, how does the z-score read?
**A.** -0.557

**Q.** With `CC(C)(C)N1C(=O)[C@H]2[C@H]3[C@H](O)C=CC(=O)[C@@H]3CC[C@H]2C1=O` as the compound, how does the z-score read?
**A.** 0.467

**Q.** For `CC(CCN1CCCc2nc(C)c(C)cc21)=NO[C@@H](C)c1cc(-c2c(C)cc(C)cc2C)no1`, which z-score is on record?
**A.** 0.378

**Q.** With `C[C@H](ON=C1[C@H]2CCn3c(=O)n(-c4ccccc4)c(=O)n3[C@H]2[C@H](O)[C@@H]2O[C@H]12)c1cn([C@H](CO)Cc2ccccc2)nn1` as the compound, how does the z-score read?
**A.** -0.226

**Q.** For `CCN1C(=O)[C@H]2[C@H]3[C@H](O)[C@H](O)CC(=O)[C@H]3CC[C@H]2C1=O`, which z-score is on record?
**A.** -0.0216

**Q.** With `C#CCCCON=C1C[C@@H](O)[C@@H](O)[C@@H]2[C@@H]3C(=O)N(c4ccc(F)cc4F)C(=O)[C@@H]3CC[C@H]12` as the compound, how does the z-score read?
**A.** 0.817

**Q.** Which z-score does the source give for `O=C(NN=C1C[C@@H](O)[C@@H](O)[C@@H]2[C@@H]3C(=O)N(C4CCCCC4)C(=O)[C@@H]3CC[C@@H]12)OCc1ccccc1` here?
**A.** -0.678

**Q.** With `CC(CCN1CCCCc2nc(C)c(C)cc21)=NOC[C@@H](O)COCc1ccco1` as the compound, how does the z-score read?
**A.** -0.688

**Q.** Which z-score does the source give for `C=CC1=C[C@H](O)[C@@H]2O[C@@H]2C12OCCCO2` here?
**A.** -0.38

**Q.** Which z-score does the source give for `CON=C1[C@H]2CCn3c(=O)n(-c4ccccc4)c(=O)n3[C@H]2[C@H](O)[C@@H]2O[C@H]12` here?
**A.** 0.116
